This note sets out measurements from PubChem BioAssay (NCI).

About 83,000 compounds went through this panel and 20% of them were active in at least one assay; those are over-represented in the sample as a whole.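 Interpretation: 100, growth as untreated; towards 0, rising growth inhibition; 0, no net growth; 0 to -100, cell death. Compounds scoring below 10 were considered active.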 Active and inactive are the calls of the source.

The first experiment has as its system ACHN renal. Kind of experiment: NCI-60 one-dose screen, 48 h (100 = growth as untreated, 0 = no growth, -100 = all killed). As to conditions: 10 µM unless noted.
For the compound `COc1ccc(C(=O)/C=C/c2cn(Cc3ccc(Cl)cc3)c3ccccc23)cc1`, the growth is 62.1% (inactive).

As to `COC(=O)CCCCCCCCC1(C)C=CC(C(C)O)=CC1` (centres undefined), the growth is 114% (inactive).

Consider `COc1ccc(-c2nn(Cc3ccccc3)c3c2-c2oncc2CC3)cc1OC`, for which the growth was 90.9% (inactive).

As to `COc1ccc(CNC(=O)COc2ccc(/C=N/Nc3nc4ccccc4s3)cc2)cc1`, the growth is 8.13% (active).

The next experiment concerns CAKI-1 renal. Described as above. As to conditions: 10 µM unless noted.
On to `COc1ccc(NC(=O)c2sc3nc(C)c(C(O)c4ccc(OC)cc4)cc3c2N)cc1` (centres undefined), for which the growth is 30.4% (inactive).

In the case of `N#Cc1c(NC(=O)c2cccc(Br)c2)sc2c1CCCC2`, the growth is 73% (inactive).

For `Clc1ccc(C2CC(c3cccc(Nc4ccncc4)c3)=NN2c2ccccc2)cc1` (centres undefined), the growth is 52.6% (inactive).

Take `O=C(OCc1nc2nc(Cl)nc(N3CCOCC3)c2[nH]1)n1ccnc1`: the growth is -68.8% (active).

Turning to `CC(=O)O[C@]1(C(C)=O)CC[C@H]2[C@@H]3C=C(Cl)C4=CC(=O)CC[C@]4(C)[C@H]3CC[C@@]21C`, the growth is 94.6% (inactive).

With `CC(=O)c1c[nH]c2ccc(-c3ccnc(Nc4ccc(NC(=O)C5CCCC5)c(CN5CCOCC5)c4)n3)cc12`, the growth is 0.231% (active).

`O=C(N/N=C/c1cccnc1)c1ccccc1Nc1cccc(C(F)(F)F)c1`: the growth is 79.6% (inactive).

For `CN1CCN(CCCOc2ccc3ncnc(Nc4ccc(Oc5cccc(C(F)(F)F)c5)c(Cl)c4)c3c2)CC1`, the growth was 0.55% (active).

Take `CN(C)Cc1c(-c2ccccc2)[nH]c2ccccc12`: the growth was 101% (inactive).

For `CCC(C)C(N)C(=O)NNc1n[nH]c(=S)n1N` (centres undefined), the growth is 91% (inactive).

As for `CC[C@H](C)[C@@H]1NC(=O)[C@H](Cc2ccc(O)cc2)N(C)C(=O)[C@H](Cc2ccccc2)NC(=O)CN(C)C(=O)[C@@H]2CCCN2C(=O)[C@@H](Cc2ccccc2)N(C)C(=O)[C@H](CC(C)C)NC1=O`, the growth was 11.4% (inactive).

As to `C#CC(=O)Nc1cccc(Nc2nc3c(c(NCc4ccccc4)n2)CCCC3)c1`, the growth is -85.4% (active).

As to `CCCCCOc1ccc(/C=N/Nc2cc(C)nc3ccc(Br)cc23)cc1`, the growth was 43.6% (inactive).

Consider `COc1ccc(OC)c(/C=C/[C@H]2O[C@@H](C)[C@H](O)[C@@H]2O)c1`, for which the growth was 96.9% (inactive).

Turning to `COc1ccc(C(=O)c2cc(C)c(OC)c(C)c2)c(OC)c1O`, the growth is 39.5% (inactive).

For the compound `C=C1C(=O)O[C@H]2[C@H]1CC/C(CNC(=O)/C=C/c1ccc(Br)cc1)=C\CC[C@@]1(C)O[C@@H]21`, the growth was -91.8% (active).

Regarding `O=C(c1ccccc1)N1N=C(c2ccc(-n3ccc(C(F)(F)F)n3)cc2)CC1c1ccc[nH]1` (centres undefined), the growth was 84.1% (inactive).

In the case of `CS(=O)(=O)Nc1cc(-c2ccc3ncnc(Nc4ccc5[nH]ncc5c4)c3c2)cnc1Cl`, the growth was 51.9% (inactive).

As for `Nc1ncc(C#Cc2cncc(NC(=O)c3cccc(C(F)(F)F)c3)c2)c2cccnc12`, the growth was 68.6% (inactive).

For `CCOC(=O)Oc1c(OC)cc(C(=O)O[C@@H]2C[C@@H]3CN4CCc5c([nH]c6cc(OC)ccc56)[C@H]4C[C@@H]3[C@H](C(=O)OC)[C@H]2OC)cc1OC`, the growth was 65.5% (inactive).

On to `O=C1Nc2ccccc2/C1=C\c1cccc(/C=C2/C(=O)Nc3ccccc32)n1`, for which the growth was -80.7% (active).

Take `NC(=O)CN1CCN(c2ccccc2Cl)CC1`: the growth was 96.4% (inactive).

For the compound `CSc1nnc2c(=O)n(C)c(=O)n(C)c2n1`, the growth was 110% (inactive).

`NC(=O)c1cccc(-c2ccccc2N2CCCCC2)c1`: the growth is 83% (inactive).

As to `COc1cnccc1-c1nc2ccc3[nH]ncc3c2c2c1CCCC2`, the growth is 18% (inactive).

With `c1ccc(-c2nnc(Nc3ccc4c(c3)OCCO4)o2)c(NCc2ccncc2)c1`, the growth was 21.1% (inactive).

Regarding `CNC(=O)Nc1ccc(-c2nc(N3CCOCC3)nc3c2cnn3C2CCOCC2)cc1`, the growth was -19.3% (active).

Regarding `O=C(N/N=C/c1ccc(O)c(O)c1)c1sc2ccccc2c1Cl`, the growth is 84.7% (inactive).

For `COc1cc(C2CC(c3cccc(Nc4ccncc4)c3)=NN2c2ccccc2)cc(OC)c1OC` (centres undefined), the growth is 43.6% (inactive).

With `C[C@H]1[C@H](C)CC[C@]2(CO)CC[C@]3(C)C(=CC[C@@H]4[C@@]5(C)CCCNC(C)(C)[C@@H]5CC[C@]43C)[C@H]12`, the growth is 16.4% (inactive).

For `O=c1[nH]nc(-c2ccc(Br)cc2)cc1Cc1ccc(O)cc1`, the growth was 98.1% (inactive).

For the compound `CC1(C)CC[C@]2(C(=O)NCC#CCN3CCOCC3)CC[C@]3(C)C(=CC[C@@H]4[C@@]5(C)Cc6c([nH]c7ccccc67)C(C)(C)[C@@H]5CC[C@]43C)[C@@H]2C1`, the growth is 81.9% (inactive).

Regarding `COc1ccc(C(=O)/C=C/c2cn(Cc3ccc(Cl)cc3)c3ccccc23)cc1`, the growth is 2.08% (active).

For the compound `COc1ccc(-c2nn(Cc3ccccc3)c3c2-c2oncc2CC3)cc1OC`, the growth is 81.8% (inactive).

As for `COc1ccc(CNC(=O)COc2ccc(/C=N/Nc3nc4ccccc4s3)cc2)cc1`, the growth was 27.9% (inactive).

In the next experiment the test system is A498 renal. The description is as above. As to conditions: 10 µM unless noted.
`COc1ccc(NC(=O)c2sc3nc(C)c(C(O)c4ccc(OC)cc4)cc3c2N)cc1` (centres undefined): the growth is 12.6% (inactive).

On to `Clc1ccc(C2CC(c3cccc(Nc4ccncc4)c3)=NN2c2ccccc2)cc1` (centres undefined), for which the growth was 84% (inactive).

For `O=C(OCc1nc2nc(Cl)nc(N3CCOCC3)c2[nH]1)n1ccnc1`, the growth was -4.23% (active).

On to `CC(=O)c1c[nH]c2ccc(-c3ccnc(Nc4ccc(NC(=O)C5CCCC5)c(CN5CCOCC5)c4)n3)cc12`, for which the growth is -85.1% (active).

On to `O=C(N/N=C/c1cccnc1)c1ccccc1Nc1cccc(C(F)(F)F)c1`, for which the growth was 75.6% (inactive).

Regarding `CN1CCN(CCCOc2ccc3ncnc(Nc4ccc(Oc5cccc(C(F)(F)F)c5)c(Cl)c4)c3c2)CC1`, the growth is 63.1% (inactive).

As to `CN(C)Cc1c(-c2ccccc2)[nH]c2ccccc12`, the growth was 75.7% (inactive).

In the case of `O=C(OC(OC(=O)c1cc(Cl)cc(Cl)c1)c1cccc2ccccc12)c1ccccc1` (centres undefined), the growth is 84.8% (inactive).

As for `CCC(C)C(N)C(=O)NNc1n[nH]c(=S)n1N` (centres undefined), the growth was 93.8% (inactive).

Take `CC[C@H](C)[C@@H]1NC(=O)[C@H](Cc2ccc(O)cc2)N(C)C(=O)[C@H](Cc2ccccc2)NC(=O)CN(C)C(=O)[C@@H]2CCCN2C(=O)[C@@H](Cc2ccccc2)N(C)C(=O)[C@H](CC(C)C)NC1=O`: the growth is -3.73% (active).

In the case of `CS(=O)(=O)Nc1cc(-c2ccc3ncnc(Nc4ccc5[nH]ncc5c4)c3c2)cnc1Cl`, the growth was 24.5% (inactive).

As for `Nc1ncc(C#Cc2cncc(NC(=O)c3cccc(C(F)(F)F)c3)c2)c2cccnc12`, the growth was 62.8% (inactive).

For `O=C1Nc2ccccc2/C1=C\c1cccc(/C=C2/C(=O)Nc3ccccc32)n1`, the growth is -77.7% (active).

Regarding `CSc1nnc2c(=O)n(C)c(=O)n(C)c2n1`, the growth is 88.7% (inactive).

On to `NC(=O)c1cccc(-c2ccccc2N2CCCCC2)c1`, for which the growth is 95.3% (inactive).

With `COc1cnccc1-c1nc2ccc3[nH]ncc3c2c2c1CCCC2`, the growth was 13.2% (inactive).

As to `c1ccc(-c2nnc(Nc3ccc4c(c3)OCCO4)o2)c(NCc2ccncc2)c1`, the growth is 10% (inactive).

Turning to `O=C(N/N=C/c1ccc(O)c(O)c1)c1sc2ccccc2c1Cl`, the growth was 71.4% (inactive).

Take `COc1cc(C2CC(c3cccc(Nc4ccncc4)c3)=NN2c2ccccc2)cc(OC)c1OC` (centres undefined): the growth is 74.9% (inactive).

On to `Nc1ccccc1NC(=O)c1ccc(CN2CCC/C(=C\c3cccc(Cl)c3)C2=O)cc1`, for which the growth was -11% (active).

For `O=c1[nH]nc(-c2ccc(Br)cc2)cc1Cc1ccc(O)cc1`, the growth is 103% (inactive).

As to `COc1ccc(C(=O)/C=C/c2cn(Cc3ccc(Cl)cc3)c3ccccc23)cc1`, the growth is -6.05% (active).

Regarding `COC(=O)CCCCCCCCC1(C)C=CC(C(C)O)=CC1` (centres undefined), the growth is 96.1% (inactive).

For `COc1ccc(-c2nn(Cc3ccccc3)c3c2-c2oncc2CC3)cc1OC`, the growth is 57.4% (inactive).

Regarding `COc1ccc(CNC(=O)COc2ccc(/C=N/Nc3nc4ccccc4s3)cc2)cc1`, the growth is -19.5% (active).
